The results in this text go back to PubChem BioAssay (NCATS).

Records with an inconclusive call do not appear. Activity calls are given as the source filed them. The call rests on the fitted dose curve; in most records, active means well fitted cell-killing curve with a large enough effect; inconclusive means small, poorly fitted or top-dose-only effect; inactive means flat fitted curve, though single readings scatter.
Potency means the concentration at half of the fitted maximal effect.

One test is described as follows: Quantitative highthroughput screen to assess conditional lethalithy of NOMO1 cells grown in RPMI1640 with untreated serum (RPMI+s) (AID 1963876). Further: nearly all actives have a fitted effect of over 35% in size.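 On viability: 100% = DMSO wells and 0% = empty wells without cells.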 Conditions: NOMO1 AML cells in RPMI+serum, CellTiter-Glo viability, 48 h; series mostly up to 45.8 µM; viability: at the top concentration. The method, boiled down: (§1)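 Each medium arm—HPLM with 10% dialyzed FBS, or RPMI1640 with 5 mM glucose and 10% untreated or dialyzed FBS—was screened against an 11-point, 3-fold compound titration for 48 h at 37 °C, with CellTiter-Glo luminescence as endpoint.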
(In general: Cellular ATP, detected with luciferase, serves as a proxy for viable cell number.)
The term viability denotes a read-out of living cells in per cent, often relative to untreated cells. `c1ccc(CCCN2CCN(CCOC(c3ccccc3)c3ccccc3)CC2)cc1`: the “viability” value was 95.7% (inactive).
Still for that read-out and setting: the result for `CCN1C[C@]2(OC(=O)c3ccccc3NC(C)=O)CC[C@H](OC)[C@@]34[C@H]5CC6[C@@H](OC)C[C@](O)(C(C[C@@H]23)[C@@H]14)[C@@]5(O)[C@@H]6OC` reads 104% (inactive); that for `COc1ccc(CC2NCCc3cc(OC)c(OC)cc32)cc1OC` (stereo not drawn), 105% (inactive).
With `C[C@@]12OC(=O)[C@]1([C@@H](O)[C@@H]1C=CCCC1)NC(=O)[C@H]2CCCl`, the Potency was 235 nM (active).
`Oc1ccc2c3c1O[C@H]1c4[nH]c5c(c4C[C@@]4(O)[C@@H](C2)N(CC2CC2)CC[C@]314)C[C@@]1(O)[C@H]2Cc3ccc(O)c4c3[C@@]1(CCN2CC1CC1)[C@H]5O4`: the “viability” value is 110% (inactive).
Take `CC(=CCCC1=CCC(C2=CC(=O)OC2O)OC1O)CCC1=C(C)CCCC1(C)C` (stereo not drawn): the “viability” value is 101% (inactive).
`Cc1c(N)nc([C@H](CC(N)=O)NC[C@@H](N)C(N)=O)nc1C(=O)N[C@H](C(=O)N[C@@H](C)[C@H](O)[C@@H](C)C(=O)N[C@@H](C(=O)NCCc1nc(-c2nc(C(=O)NCCC[S+](C)C)cs2)cs1)[C@@H](C)O)C(O[C@H]1O[C@H](CO)[C@H](O)[C@@H](O)[C@@H]1O[C@H]1O[C@H](CO)[C@@H](O)[C@H](OC(N)=O)[C@H]1O)c1cnc[nH]1` (stereo partly drawn): the Potency was 1180 nM (active).
As to `O=[N+]([O-])c1ncc[nH]1`, the “viability” value is 87.9% (inactive).
On the same count and under the same terms, the result for `CC(O)=C(C#N)C(=O)Nc1cc(Br)ccc1Br` reads 96.1% (inactive); that for `CC(N[C@H]1C[C@H]1c1ccccc1)c1ccc2c(c1)OCCO2` (stereo partly drawn), 104% (inactive).
For the compound `C[C@@H]1O[C@@H](O[C@@H]2C=C3CC[C@@H]4[C@@H](CC[C@]5(C)[C@H](c6ccc(=O)oc6)CC[C@@]45O)[C@@]3(C)CC2)[C@H](O)[C@H](O)[C@H]1O`, the Potency is 66.2 nM (active).
`COc1ccc2c(c1)[C@]13CCCCC1C(C2)N(C)CC3` (stereo partly drawn): the “viability” value is 88% (inactive).
The same measure, in the same setting: the result for `C[C@H]([C@H](O)CCC(C)(C)O)[C@H]1CC[C@@]2(O)C3=CC(=O)[C@@H]4C[C@@H](O)[C@@H](O)C[C@]4(C)[C@@H]3CC[C@]12C` reads 96.2% (inactive).
For `C#C[C@]1(O)C=C[C@@H]2[C@@H]3CCC4=CC(=O)CC[C@@H]4[C@H]3CC[C@@]21CC`, the “viability” value was 109% (inactive).
Same read-out and setting: with `CCOC(=O)c1c(C(C#N)=CN)c2ccc(Cl)c(Cl)c2n1C` the figure was 107% (inactive); with `C[C@]12CC[C@H](O)CC1=CC[C@H]1[C@H]3CCC(=O)[C@@]3(C)CC[C@@H]12`, 98.3% (inactive).
Consider `NC1=NC(=O)N2CC12` (stereo not drawn), for which the Potency is 5900 nM (active).
Regarding `C[C@@H]1[C@H](O)[C@@H](C)C=CC=CCCC=CC=CC=CC=C[C@H](O[C@H]2O[C@@H](C)[C@H](O)[C@@H](N)[C@@H]2O)CC2O[C@](O)(C[C@@H](O)[C@H](O)CC[C@@H](O)C[C@@H](O)C[C@@H](O)CC(=O)O[C@H]1C)C[C@H](O)[C@H]2C(=O)O`, the “viability” value is 95.4% (inactive).
Same read-out and setting: the result for `C=C1C[C@H]2[C@H]3CCC(=O)[C@@]3(C)CC[C@@H]2[C@@]2(C)C=CC(=O)C=C12` reads 88.7% (inactive).

A short description of the next test: Quantitative highthroughput screen to assess conditional lethalithy of NOMO1 cells grown in RPMI1640 with dialyzed fetal bovine serum (RPMI+ds) (AID 1963877). Further: nearly all actives have a fitted effect of over 30% in size.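 On viability: 100% = DMSO control wells and 0% = empty wells.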 Conditions: NOMO1 in RPMI+dialyzed FBS viability, ATP luminescence, 48 h; series mostly up to 45.8 µM; viability: at the top concentration. The method, boiled down: as §1
Turning to `c1cc2c(cc1[C@H]1OC[C@H]3[C@H]1CO[C@H]3c1ccc3c(c1)OCO3)OCO2`, the “viability” value is 98.2% (inactive).
Consider `Cc1nc(-c2ccc(-c3ccc(C(=O)N4CCc5cc6c(cc54)C4(CCN(C)CC4)CO6)cc3)c(C)c2)no1`, for which the “viability” value was 98.8% (inactive).
On the same count and under the same terms, the result for `CCN1C[C@]2(OC(=O)c3ccccc3NC(C)=O)CC[C@H](OC)[C@@]34[C@H]5CC6[C@@H](OC)C[C@](O)(C(C[C@@H]23)[C@@H]14)[C@@]5(O)[C@@H]6OC` reads 89.1% (inactive).
On to `CC(C)(O)C=CC(=O)[C@](C)(O)[C@H]1[C@H](O)C[C@]2(C)[C@@H]3CC=C4[C@@H](C=C(O)C(=O)C4(C)C)[C@]3(C)C(=O)C[C@@]12C`, for which the Potency was 166 nM (active).
On to `O=C(O)CNC(=O)c1c(O)c2ccccc2n(Cc2ccccc2)c1=O`, for which the “viability” value is 87.8% (inactive).
Take `O=c1[nH]c2ccc(Cl)cc2c(N[C@@H]2CN3CCC2CC3)c1-c1nc2ccccc2[nH]1`: the Potency was 148 nM (active).
`CC(C)(C)[C@]1(O)C[C@@H]2OC(=O)C[C@@]23C(=O)O[C@@H]2OC(=O)[C@H](O)C213` (stereo partly drawn): the “viability” value is 95% (inactive).
Same read-out and setting: the result for `COc1ccc(CC2NCCc3cc(OC)c(OC)cc32)cc1OC` (stereo not drawn) reads 95.2% (inactive).
For the compound `C[C@@]12OC(=O)[C@]1([C@@H](O)[C@@H]1C=CCCC1)NC(=O)[C@H]2CCCl`, the Potency was 209 nM (active).
Regarding `CCOC(=O)c1cncn1[C@H](C)c1ccccc1`, the “viability” value is 103% (inactive).
`C[C@]12Cc3cn[nH]c3C[C@@H]1CC[C@@H]1[C@H]2CC[C@@]2(C)[C@H]1CC[C@]2(C)O`: the “viability” value was 101% (inactive).
In the case of `CC(=CCCC1=CCC(C2=CC(=O)OC2O)OC1O)CCC1=C(C)CCCC1(C)C` (stereo not drawn), the “viability” value is 92.6% (inactive).
On the same count and under the same terms, with `C[C@]12CCC(=O)C(O)=C1CC[C@@H]1[C@H]3CCC(=O)[C@@]3(C)CC[C@@H]12` the figure was 94% (inactive).
With `C[C@H]1CCCC=CC2C[C@H](O)C[C@@H]2[C@H](O)C=CC(=O)O1` (stereo partly drawn), the Potency was 1.2 nM (active).
Regarding `CC1=NN=C(c2ccc(N)cc2)c2cc3c(cc2C1)OCO3`, the “viability” value was 90% (inactive).
Same read-out and setting: with `O=C(NCC1CCOCC1)c1cnc(Nc2ccc(Cl)cc2Cl)nc1C(F)(F)F` the figure was 108% (inactive); with `CC(O)=C(C#N)C(=O)Nc1cc(Br)ccc1Br`, 95.3% (inactive); with `CC(C)CC(N(C)C)C1(c2ccc(Cl)cc2)CCC1` (stereo not drawn), 98.7% (inactive).
For `O=C1C=CC[C@@H]2[C@H]3CCCN4CCC[C@@H](CN12)[C@@H]34`, the “viability” value is 94.2% (inactive).
Consider `C=C[C@@H]1CN2CCC1C[C@H]2[C@H](O)c1ccnc2ccccc12` (stereo partly drawn), for which the Potency was 18700 nM (active).
In the case of `C[C@](O)(CS(=O)(=O)c1ccc(F)cc1)C(=O)Nc1ccc(C#N)c(C(F)(F)F)c1`, the “viability” value is 101% (inactive).
Take `C[C@H]([C@H](O)CCC(C)(C)O)[C@H]1CC[C@@]2(O)C3=CC(=O)[C@@H]4C[C@@H](O)[C@@H](O)C[C@]4(C)[C@@H]3CC[C@]12C`: the “viability” value is 98.5% (inactive).
Still for that read-out and setting: the result for `C#C[C@]1(O)C=C[C@@H]2[C@@H]3CCC4=CC(=O)CC[C@@H]4[C@H]3CC[C@@]21CC` reads 99.5% (inactive); that for `C[C@]12CC[C@H]3[C@@H](CCC4=CC(=O)CC[C@@]43C)[C@H]1CC[C@H]2O`, 98.5% (inactive).
Consider `CN(C)CCN(C)CCc1ccc(Cl)c(Cl)c1`, for which the “viability” value is 91.1% (inactive).
For `C[C@]12CC[C@H](O)CC1=CC[C@H]1[C@H]3CCC(=O)[C@@]3(C)CC[C@@H]12`, the “viability” value is 103% (inactive).
Consider `C[C@]12CC[C@H]3[C@@H](CCC4=CC(=O)CC[C@@]43C)[C@H]1CC[C@H]2OC(=O)CCC1CCCC1`, for which the “viability” value is 100% (inactive).
On to `NC1=NC(=O)N2CC12` (stereo not drawn), for which the Potency was 5260 nM (active).
Same read-out and setting: with `CC[C@@H]1[C@@H](C)O[C@@](O)([C@@H](C)[C@H](O)[C@H](C)[C@H]2OC(=O)C=CC=C[C@@H](C)[C@@H]([C@@H](C)[C@@H](O)[C@H](C)[C@@]3(O)C[C@H](O[C@H]4C[C@H](O)[C@H](O)[C@H](C)O4)[C@H](CC)[C@@H](C)O3)OC(=O)C=CC=C[C@@H]2C)C[C@H]1O[C@H]1C[C@H](O)[C@H](O)[C@H](C)O1` the figure was 2640 nM (active).
